Only some compounds are listed: those with a hit (about 7.8% of all), similar ones and a draw of the others.
PostGolgi ctrl = yeast control strain growth, post-Golgi counter-screen; AID 738; inhibition, % at 10 µM; actives 5% (n = 98,000); efflux-deficient yeast background strain, growth absorbance A615, 16 h
PostGolgi yeast = growth inhibition of a yeast mutant, post-Golgi transport screen; post-Golgi transport phenotypic cell assay; inhibition, % at 10 µM; actives 0.9% (n = 98,000);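 note: yeast cells grown in 1536-well plates; yeast grown about 18 h at 30C before absorbance read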
sEH inh = inhibitors of human soluble epoxide hydrolase. P34913. recombinant human sEH enzymatic activity assay. inhibition, % at 2 µM. actives 0.34% (n = 91,000); in the data active = inhibition above about 80%
Cav3 T inh = inhibitors of human Cav3.2 T-type calcium channel; Cav3.2-expressing cells, Fluo-4 calcium fluorescence FDSS; stronger effect = lower value; B-score at 10 µM; actives 4% (n = 100,000); AID 449739;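 active = single-dose well whose peak fluorescence ratio is a statistical outlier from its plate by either plate-standardised score or position-corrected B-score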
Target sequence (O95180 whole entry, looked up): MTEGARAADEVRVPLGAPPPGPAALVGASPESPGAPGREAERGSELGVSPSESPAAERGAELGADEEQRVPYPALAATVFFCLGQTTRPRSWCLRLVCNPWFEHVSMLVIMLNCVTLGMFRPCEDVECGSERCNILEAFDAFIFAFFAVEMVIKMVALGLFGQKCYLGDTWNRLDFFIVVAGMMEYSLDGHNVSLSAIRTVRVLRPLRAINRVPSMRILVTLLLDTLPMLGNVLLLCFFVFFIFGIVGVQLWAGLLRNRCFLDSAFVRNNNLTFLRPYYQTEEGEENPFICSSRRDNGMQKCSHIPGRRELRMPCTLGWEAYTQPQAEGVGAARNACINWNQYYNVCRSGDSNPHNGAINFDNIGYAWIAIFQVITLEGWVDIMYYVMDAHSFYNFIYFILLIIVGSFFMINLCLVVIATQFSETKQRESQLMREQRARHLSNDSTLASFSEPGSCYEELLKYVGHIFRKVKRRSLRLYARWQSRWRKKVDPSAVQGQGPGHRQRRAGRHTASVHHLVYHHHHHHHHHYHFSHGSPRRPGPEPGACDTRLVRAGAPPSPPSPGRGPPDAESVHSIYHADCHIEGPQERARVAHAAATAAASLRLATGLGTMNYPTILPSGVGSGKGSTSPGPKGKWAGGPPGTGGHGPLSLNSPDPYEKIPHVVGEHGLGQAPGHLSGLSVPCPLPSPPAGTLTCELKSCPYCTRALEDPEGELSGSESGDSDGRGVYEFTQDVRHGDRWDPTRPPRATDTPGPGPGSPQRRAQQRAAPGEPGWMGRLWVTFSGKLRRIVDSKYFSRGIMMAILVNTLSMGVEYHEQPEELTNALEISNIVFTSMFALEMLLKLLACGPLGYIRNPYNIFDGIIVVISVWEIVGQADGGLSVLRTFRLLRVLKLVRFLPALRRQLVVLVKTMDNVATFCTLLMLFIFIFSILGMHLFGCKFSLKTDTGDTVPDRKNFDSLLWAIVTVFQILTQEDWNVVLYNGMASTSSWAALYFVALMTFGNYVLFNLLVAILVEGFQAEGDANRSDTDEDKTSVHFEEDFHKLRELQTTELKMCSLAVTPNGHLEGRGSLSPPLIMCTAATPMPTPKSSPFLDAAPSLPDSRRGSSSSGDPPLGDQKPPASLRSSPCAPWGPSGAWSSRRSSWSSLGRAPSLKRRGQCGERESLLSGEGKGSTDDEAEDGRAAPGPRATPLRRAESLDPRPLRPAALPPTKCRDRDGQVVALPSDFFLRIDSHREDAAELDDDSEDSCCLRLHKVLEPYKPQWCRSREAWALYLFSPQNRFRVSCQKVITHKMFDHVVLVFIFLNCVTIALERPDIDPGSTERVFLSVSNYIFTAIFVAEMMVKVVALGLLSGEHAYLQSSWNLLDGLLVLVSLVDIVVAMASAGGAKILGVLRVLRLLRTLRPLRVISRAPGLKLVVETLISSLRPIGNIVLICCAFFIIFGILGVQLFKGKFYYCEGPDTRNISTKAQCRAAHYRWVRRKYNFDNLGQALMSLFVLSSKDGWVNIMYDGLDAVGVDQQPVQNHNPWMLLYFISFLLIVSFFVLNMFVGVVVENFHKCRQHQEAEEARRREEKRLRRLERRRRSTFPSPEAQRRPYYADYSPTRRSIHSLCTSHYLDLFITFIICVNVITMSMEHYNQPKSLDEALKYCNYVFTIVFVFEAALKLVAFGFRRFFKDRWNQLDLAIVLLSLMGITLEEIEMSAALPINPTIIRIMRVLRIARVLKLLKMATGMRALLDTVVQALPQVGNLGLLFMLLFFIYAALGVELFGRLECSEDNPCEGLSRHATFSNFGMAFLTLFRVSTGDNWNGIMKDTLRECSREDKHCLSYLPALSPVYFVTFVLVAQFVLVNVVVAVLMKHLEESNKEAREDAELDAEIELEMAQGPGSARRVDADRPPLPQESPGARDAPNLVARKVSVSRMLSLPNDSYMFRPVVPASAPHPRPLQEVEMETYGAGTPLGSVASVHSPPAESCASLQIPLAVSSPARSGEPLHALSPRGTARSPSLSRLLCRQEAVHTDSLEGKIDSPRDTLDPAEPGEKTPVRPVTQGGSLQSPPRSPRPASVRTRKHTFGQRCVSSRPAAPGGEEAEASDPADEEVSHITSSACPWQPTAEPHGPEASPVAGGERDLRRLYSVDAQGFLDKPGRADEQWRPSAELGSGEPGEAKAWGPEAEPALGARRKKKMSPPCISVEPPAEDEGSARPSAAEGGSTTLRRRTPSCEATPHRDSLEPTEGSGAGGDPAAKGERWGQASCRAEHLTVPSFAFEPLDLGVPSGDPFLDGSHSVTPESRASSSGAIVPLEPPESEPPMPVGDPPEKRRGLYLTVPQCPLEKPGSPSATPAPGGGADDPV
sEH activator = increases human soluble epoxide hydrolase activity; purified human sEH enzymatic activity, activator screen; activation, % at 2 µM; actives 0.04% (n = 91,000); AID 717; in the data active = activation above about 37%
Hits are given with their value; i = inactive; nt = no result shown. Cut-off read from the data, not from the text of the source, unless noted: active = inhibition above about 30%; inactive = the rest.

SMILES	PostGolgi ctrl	PostGolgi yeast	sEH inh	Cav3 T inh	sEH activator
COc1cccc(Nc2nnc(SCc3cc([N+](=O)[O-])cc4c3OCOC4)s2)c1	i	i	i	nt	i
Cc1cccc(Cn2cc(SCC(=O)Nc3nccs3)c3ccccc32)c1	i	i	i	-4.6	i
CCn1c(=O)c2cc(C(=O)N3CCN(C(=O)c4ccco4)CC3)sc2c2ccccc21	nt	nt	nt	i	nt
COCCNC(=O)c1cn(C)c2ccc(S(=O)(=O)N(C)C3CCCCC3)cc2c1=O	30	i	nt	i	nt
C=C(C)COc1ccc(-c2nc(N)ncc2-c2ccc(OC)cc2)c(O)c1	72	i	i	i	i
CC1CCN(C(=O)N2c3ccccc3Sc3ccccc32)CC1	i	i	i	i	i
O=C(CSc1nc2ccccc2[nH]1)Nc1ccccc1N1CCOCC1	i	i	i	i	i
Cc1oc2c(C)c(O)ccc2c(=O)c1-c1cnn(-c2ccccc2)c1	i	i	i	i	i
O=C(O)CCSc1nc(C(F)(F)F)cc(=O)n1-c1ccccc1	30.5	i	i	i	i
Cc1onc(-c2ccccc2Cl)c1C(=O)NCc1ccc2c(c1)cc(C)n2C	nt	nt	nt	-6	nt
CCC(C)Sc1nc2c(c(=O)[nH]c(=O)n2C)n1CCc1ccccc1 (centres undefined)	i	i	i	i	i
Cc1ccc(OCC(=O)Nc2sc3c(c2C#N)CCC3)cc1	i	i	i	i	i
CSc1nc2ccc(NS(=O)(=O)c3ccc(Cl)s3)cc2s1	40	i	i	-5.6	i
CCC(C)[C@H](NC(=O)NCc1ccccc1Cl)C(=O)OC (some centres undefined)	i	i	95	i	i
COc1ccccc1CN(Cc1nc2ccccc2c(=O)[nH]1)S(=O)(=O)c1ccc(C)cc1	i	i	i	i	i
CCCCN(CCCC)S(=O)(=O)c1ccc(N2CCCC2=O)c([N+](=O)[O-])c1	nt	nt	i	i	i
CC12CCC(C(=O)NCc3cccnc3)(OC1=O)C2(C)C (centres undefined)	i	i	i	i	i
COc1ccccc1NC(=O)N(Cc1ccco1)Cc1cc2cccc(C)c2[nH]c1=O	36.7	i	i	i	i
O=S(=O)(Nc1ccccn1)c1ccc(C2CCCCC2)cc1	i	i	i	nt	i
CCC(=O)N1CCN(c2ccccc2NC(=O)COc2ccccc2Cl)CC1	i	i	i	i	i
COc1ccc(S(=O)(=O)Nc2cc(C(C)C)c(O)cc2C)cc1	i	i	i	-4.82	i
O=C(Nc1ccon1)C(Sc1ccccc1)c1ccccc1 (centres undefined)	i	i	i	-4.2	i
C=CCN1c2ccccc2[C@]23C[C@@H](C(=O)OC)N(C(=O)c4cccs4)C2=NC(C(=O)OC)=C(C(=O)OC)[C@H]13	nt	nt	nt	i	nt
CC1CCN(c2cc(N3CCOCC3)c(F)cc2[N+](=O)[O-])CC1	i	i	i	i	i
C/C(=N\NC(=O)c1ccc(Br)cc1)C1C(=O)c2ccccc2C1=O	i	i	i	-4.2	i
SMILES	PostGolgi ctrl	PostGolgi yeast	sEH inh	Cav3 T inh	sEH activator
O=S(=O)(Nc1nc(-c2sccc2Cl)cs1)c1cc(Cl)ccc1Cl	35	i	i	-7.1	i
Cc1nn(C(C)C(=O)NCc2ccccc2Cl)c(=O)c2c1sc1ccccc12 (centres undefined)	55	i	i	i	i
COc1ncnc2c1cnn2-c1ccccc1	i	i	i	i	i
COc1cccc(OCc2nc3ccccc3c(=O)n2N)c1	31	i	i	i	i
Cc1cc(Cl)ccc1Oc1ncc(-c2ccc(Cl)cc2)cn1	i	i	i	i	i
COc1ccc(S(=O)(=O)NCCSCc2ccccc2C)cc1Br	36	i	i	-4.9	i
COC(=O)c1ccc(C(=O)Nc2cc(Cl)ccc2Cl)cc1NC(=O)c1ccc(N(C)C)cc1	i	i	nt	i	nt
CCCCCCCCC(=O)NC(NC(=S)N1CCOCC1)C(Cl)(Cl)Cl (centres undefined)	nt	nt	i	-4.2	i
Cn1nnnc1SCC(=O)Nc1nc(-c2ccccc2)c(-c2ccccc2)o1	i	i	i	i	i
CSCCC(NS(=O)(=O)c1ccc(Cl)cc1)C(=O)OCC(=O)N(C(C)C)C(C)C (centres undefined)	i	i	i	-3.4	i
COc1ccc(Nc2ncc(C(=O)N3CCN(c4ccc(F)cc4)CC3)c3ccccc23)cc1	i	i	i	-5.9	i
CN1C(=O)C2(OCC(COc3ccc(Cl)cc3)O2)c2ccccc21 (centres undefined)	i	i	i	i	i
Cc1cc(C(=O)CSc2nnc(-c3ccccc3F)o2)c(C)n1Cc1cccs1	i	i	i	-4.9	i
CC1CCCCC1N1CN=C(Nc2nc3ccccc3s2)NC1 (centres undefined)	i	i	i	i	i
CC(C)c1nnc(NC(=O)c2sc3ccccc3c2Cl)s1	34	i	i	i	i

High-throughput results from PubChem BioAssay.
